According to PubChem BioAssay (NCATS):
Results filed as inconclusive are left out. Activity calls are given as the source filed them. The call rests on the fitted dose curve; in most records, active means well fitted activation curve with a large enough effect; inconclusive means small, poorly fitted or top-dose-only effect; inactive means flat fitted curve, though single readings scatter.

Molecular target: D(1A) dopamine receptor (Homo sapiens) (UniProt P21728)
Test: HTS Assay for Allosteric Agonists of the Human D1 Dopamine Receptor: Primary Screen for Agonists (AID 488981); on activation: 0% is about no effect
Settings: Inducible HEK293 T-REx D1 cells, calcium-flux fluorescence, 180 s kinetic; series mostly up to 41.8 µM; activation: at the top concentration
Source text: Dopamine receptors (DARs) are involved in the etiology and/or therapy of a number of neuropsychiatric and endocrine disorders. For instance, all receptor-based antiparkinsonian drugs work via stimulating the […] DAR subtype whereas all FDA-approved antipsychotic agents are antagonists of this receptor. […] There are three different types of allosteric modulators that we are seeking, two of which will stimulate or augment receptor signaling, allosteric agonists and potentiators, while the third, allosteric antagonists, will attenuate receptor signaling. The present primary screening assay measures compound agonism by tracking calcium flux in a […], inducible Hek293 Trex D1 cell line.
Freshly passaged cells are plated in 1536 well black, clear bottom plates at a density of 4000 cells/well in 3 ul of complete media containing 1x tetracycline inducer. After an overnight incubation at 30 C in 5% CO2, cells are loaded with 2 ul of the no wash Calcium Assay Kit (ABD Bioquest) and incubated at room temperature for 30 to 90 minutes. A 10 cycle (1 second/cycle) baseline measurement is taken and then the FDSS online 1536 pintool delivers 23 nl of compound library (as well as dopamine controls) to the plate. The plate is measured for kinetically at 1 cycle/sec for 180 seconds and is considered to be the agonist portion of the assay (eg, compounds which activate a positive calcium response during this portion are flagged as potential agonists). Following the 180 second read, 1 ul of an EC20 of dopamine is delivered by an onboard pipette head. Measurements are taken kinetically for an additional 180 seconds.
Potency means the concentration at half of the fitted maximal effect.

D(1A) dopamine receptor (Homo sapiens), sequence (P21728 whole entry, looked up): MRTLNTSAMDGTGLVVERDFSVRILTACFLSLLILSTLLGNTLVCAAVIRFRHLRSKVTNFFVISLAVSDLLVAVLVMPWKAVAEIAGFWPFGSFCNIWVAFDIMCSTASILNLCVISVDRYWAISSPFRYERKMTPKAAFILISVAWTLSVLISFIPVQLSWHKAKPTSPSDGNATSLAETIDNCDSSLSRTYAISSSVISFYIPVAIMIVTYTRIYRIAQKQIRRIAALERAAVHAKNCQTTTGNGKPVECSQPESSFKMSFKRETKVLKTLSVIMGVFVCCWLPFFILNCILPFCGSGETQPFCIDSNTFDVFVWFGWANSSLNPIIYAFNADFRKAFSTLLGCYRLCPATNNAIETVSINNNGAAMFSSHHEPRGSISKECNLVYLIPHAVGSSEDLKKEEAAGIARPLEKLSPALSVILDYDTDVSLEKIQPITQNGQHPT

Row | SMILES | activation | Potency
1 | CCCCNc1c(C(=O)OCC)c(C)nc2c1cnn2CC | 0.37% (inactive) | –
2 | NC(=O)N1c2ccccc2C=Cc2ccccc21 | -1.11% (inactive) | –
3 | CCn1ccnc1CC1COc2ccccc2O1 (stereo not given) | 6.19% (inactive) | –
4 | CCCCNC(=O)NS(=O)(=O)c1ccc(C)cc1 | -0.952% (inactive) | –
5 | CCN(CC)CCNC(=O)c1cc(S(C)(=O)=O)ccc1OC | -0.635% (inactive) | –
6 | C[C@@H](O)[C@H]1C(=O)N2C(C(=O)O)=C(SCCN=CN)C[C@H]12 | 1.37% (inactive) | –
7 | CCCN(CCC)CCc1cccc2c1CC(=O)N2 | 0.793% (inactive) | –
8 | CC(=O)[C@]1(O)Cc2c(O)c3c(c(O)c2[C@@H](O[C@H]2C[C@H](N)[C@H](O)[C@H](C)O2)C1)C(=O)c1ccccc1C3=O | – | 11.2 µM (active)
9 | CCc1c(C)[nH]c2c1C(=O)C(CN1CCOCC1)CC2 (stereo not given) | -1.37% (inactive) | –
10 | CCN1CCC[C@H]1CNC(=O)c1c(O)c(Cl)cc(Cl)c1OC | -0.688% (inactive) | –
11 | CCO/C([O-])=N/c1c[n+](N2CCOCC2)no1 | 0% (inactive) | –
12 | NC(Cc1ccc(Cl)cc1)C(=O)O (stereo not given) | 0.635% (inactive) | –
13 | CCC(=O)c1ccc2c(c1)N(CCCN(C)C)c1ccccc1S2 | 15.9% (inactive) | –
14 | COC(=O)[C@H]1[C@H]2C[C@@H]3c4[nH]c5cc(OC)ccc5c4CCN3C[C@H]2C[C@@H](OC(=O)c2cc(OC)c(OC)c(OC)c2)[C@@H]1OC | 11.4% (inactive) | –
15 | OCCN1CCN(CCCN2c3ccccc3C=Cc3ccccc32)CC1 | 12.8% (inactive) | –
16 | COCCc1ccc(OCC(O)CNC(C)C)cc1 (stereo not given) | 3.91% (inactive) | –
17 | NC(N)=NC(=O)Cc1c(Cl)cccc1Cl | 1.64% (inactive) | –
18 | CCCNC(C)C(=O)Nc1ccccc1C (stereo not given) | 5.24% (inactive) | –
19 | CC(=O)Oc1cc(C(C)C)c(OCCN(C)C)cc1C | 2.49% (inactive) | –
20 | CCN(CC)CCCN(c1ccccc1)C1Cc2ccccc2C1 | 19.2% (inactive) | –

Row | SMILES | activation | Potency
21 | COc1ccc(CN(CCN(C)C)c2ccccn2)cc1 | 6.24% (inactive) | –
22 | COC(=O)C1=C(C)NC(C)=C(C(=O)OC(C)(C)CN(C)CCC(c2ccccc2)c2ccccc2)C1c1cccc([N+](=O)[O-])c1 (stereo not given) | 1.27% (inactive) | –
23 | C#CCN(C)CCCOc1ccc(Cl)cc1Cl | 1.69% (inactive) | –
24 | CN(C(=O)CCCOc1ccc2[nH]c(=O)ccc2c1)C1CCCCC1 | -0.635% (inactive) | –
25 | N[C@@H](COP(=O)(O)O)C(=O)O | 0.317% (inactive) | –
26 | Brc1c(NC2=NCCN2)ccc2nccnc12 | -0.952% (inactive) | –
27 | CC(=O)OCC1=C(C(=O)O)N2C(=O)[C@@H](NC(=O)Cc3cccs3)[C@H]2SC1 | -0.211% (inactive) | –
28 | O=C(O)CP(=O)(O)O | -0.317% (inactive) | –
29 | c1cnc(N2CCN(Cc3ccc4c(c3)OCO4)CC2)nc1 | 1.64% (inactive) | –
30 | FC(F)(F)c1ccccc1-n1ccnc1 | 0.106% (inactive) | –
31 | CC(C)(C)NCC(O)c1cc(O)cc(O)c1 (stereo not given) | 0.635% (inactive) | –
32 | CCCN1C[C@H](CSC)C[C@@H]2c3cccc4[nH]cc(c34)C[C@H]21 | 17.1% (inactive) | –
33 | NC/C=C/C(=O)O | -0.582% (inactive) | –
34 | CN(C)C(=O)Oc1ccc[n+](C)c1 | 0.899% (inactive) | –
35 | OC(CCN1CCCCC1)(c1ccccc1)C1CCCCC1 (stereo not given) | 6.24% (inactive) | –
36 | O=C1NCN(c2ccccc2)C12CCN(CCCC(c1ccc(F)cc1)c1ccc(F)cc1)CC2 | 2.59% (inactive) | –
37 | OCCN1CCN(CC/C=C2/c3ccccc3Sc3ccc(C(F)(F)F)cc32)CC1 | 23.4% (inactive) | –
38 | CCn1nc(C(=O)O)c(=O)c2cc3c(cc21)OCO3 | 5.76% (inactive) | –
39 | COC(=O)[C@@H](N)Cc1ccc(O)c(O)c1 | -0.317% (inactive) | –
40 | CC(=O)OC(C)C[N+](C)(C)C (stereo not given) | 25.8% (inactive) | –
